Source: PubChem BioAssay (National Center for Advancing Translational Sciences (NCATS))
In the library only some 7.9% were active in any assay of this set; here they are far more common.
FMDV antiviral: foot and mouth disease virus antiviral activity; FMDV antiviral cell-based qHTS; Potency, µM (series often up to 57.9 µM), for the others: at the highest dose activity change, negative = inhibition, usual class: inhibitors; 410,000 tested, 1.2% active; AID 1159524; calls by dose curve; tested in HEK293T cells; further: read-out not given here; potency means the concentration at half of the fitted maximal effect; nearly all actives have a fitted effect of over 45% in size
HCMV antiviral: blocks human cytomegalovirus replication; HFF cells, HCMV-luciferase reporter, 72 h; hits give low values; AID 1259415; activity change, negative = inhibition, % at 57.5 µM; 410,000 tested, 4.5% active; in the data active means activity change below about -60%; inconclusive means no clear call, values can overlap the other calls; inactive means above about -39%
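Two compound doses tested in HFFs infected with HCMV-luciferase, MOI 1 PFU/cell, 72 h at 37C. Lysate luminescence read with OneGlo; data normalized against buffer-only and 10uM Salinomycin inhibitor controls.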
HCV inhibitor: inhibitors of hepatitis C virus infection | Potency, µM (doses to about 41.8 µM), for the others: at the highest dose activity change, negative = inhibition, usual class: inhibitors | 340,000 tested, 3.4% active | AID 651820 | Huh7.5.1 HCVcc-Cre infection, luciferase reporter, 44 h; active means well fitted inhibition curve with a large enough effect; inconclusive means small, poorly fitted or top-dose-only effect, or another doubt; inactive means no such curve, though single readings can be large or run the other way; further: potency means the concentration at half of the fitted maximal effect
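Infectious HCV cell culture screen: compound-treated cells (1,000/well, pre-plated 4 h) are infected with HCVcc-Cre at roughly 0.5 moi and grown 44 h. Infection is quantified by luciferase signal after 15 min substrate incubation at room temperature.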
Marburg entry inh: Marburg virus entry inhibition; Marburg virus pseudotyped entry inhibition, cell reporter; Potency, µM (series often up to 37.8 µM), for the others: at the top dose activity change, negative = inhibition, usual class: inhibitors; 300,000 tested, 1.8% active; calls by dose curve; tested in HEK293 cells; further: potency means the concentration at half of the fitted maximal effect
LASV entry inh: inhibitors of Lassa virus binding or cell entry. Potency, µM (titrated, usually from 37.9 µM), for inactives: top-dose activity change, negative = inhibition, most hits filed as inhibitors. Lassa virus pseudotype entry inhibition, cell reporter. 300,000 tested, 1.2% active; calls by dose curve; tested in HEK293 cells; further: potency means the concentration at half of the fitted maximal effect; nearly all actives have a fitted effect of over 50% in size
* = called active by the depositor; ? = inconclusive; · = not tested or not shown; [ ] = dose if it differs, or a comment. On the % scale 0 is the no-effect control and ±100 the full control effect.

SMILES	FMDV antiviral	HCMV antiviral	HCV inhibitor	Marburg entry inh	LASV entry inh
CC(=O)NS(=O)(=O)c1ccc(NC(=O)c2cccc(S(=O)(=O)N3CCc4ccccc43)c2)cc1	-2.8%	-23.2	-7.3%	-1.4%	-5.5%
CN(c1ccccc1)c1nc(N)c([N+](=O)[O-])c(Nc2ccccc2F)n1	-19.8%	5.1	5.62µM*	·	·
CCCc1nc2oc3c(NCCCN(C)C)ncnc3c2c2c1CCCC2	0.0%	-98.1*	-76.9%	?	?
CCCCCCCCC[n+]1cccc2c3ccccc3ccc21	0.0%	·	4.47µM*	2µM*	2.82µM*
O=C(c1ccc(CS(=O)(=O)c2ccc(Br)cc2)o1)N1CCN(c2ccc(F)cc2)CC1	?	0.0	?	?	-9.0%[46.1 µM]
COc1ccc(/C=N\NC(=O)c2ccccc2F)cc1COc1ccc(F)cc1F	-1.9%	-80.2*	?	?	?
CC(=NNC(=S)Nc1cccc(Cl)c1)c1ccccn1	-9.1%	-97.3*	?	0.199µM*	1.12µM*
CC(=O)c1c(C)[nH]c(C(=O)N2CCN(c3ccc(F)cc3)CC2)c1C	-27.2%	-71.3*	-13.3%	1.2%	4.5%
CCN(CC)c1ccc(/C=N/N(c2ccccc2)c2ccccc2)c(O)c1	?	-20.5	-3.1%	?	?
CCOc1ccccc1NC(=O)CC1(CC(=O)N2CCOCC2)CCCC1	-31.4%	-10.4	16.9%	5.5%[46.1 µM]	-9.1%
S=C(NCCC(c1ccccc1)c1ccccc1)Nc1cccc(Cl)c1	34.3%	-33.7	?	-3.7%	-27.6%
CCCNC(=O)c1cc(-c2ccc(OC)cc2)on1	18.4%	40.2	-16.6%	10.3µM*	?
O=C(c1ccccc1)c1ccccc1NC(=O)C1CCCN1Cc1ccccc1 (centres undefined)	-5.8%	-60.3*	?	·	·
CCCOc1ccc(/C(O)=C2\C(=O)C(=O)N(c3ccccn3)C2c2ccccc2F)cc1C (centres undefined)	-0.4%	5.9	10.9%	?	22.7%[46.1 µM]
CCC(CO)Oc1cc(NCc2cc(C)cc(C)c2)c2ncn(C(C)C)c2c1 (centres undefined)	-1.7%	7.2	1.58µM*	·	·
Cc1cccn2c(=O)cc(COc3cccc(NC(=O)c4ccccc4F)c3)nc12	-29.3%	-90.9*	·	·	5.1%[46.1 µM]
CCOC(=O)N1c2ccccc2Sc2ccccc21	-12.9%	-33.5	?	·	·
O=C(Nc1ccc(Br)c(Cl)c1)C1CC1	-8.8%	-62.2*	?	4.3%	6.9%
S=C1NC[C@H](Cc2ccccc2)N1CC1CCN(CCCC2CCCCC2)CC1	·	-104.8*	·	·	·
CC1CCN(S(=O)(=O)c2ccc3c(c2)oc(=O)n3CC(=O)NC(C)c2ccccc2)CC1 (centres undefined)	0.0%	-34.0	·	?	?
CCN1C(=O)/C(=C/c2ccc(N3CCCC3)cc2)NC1=S	-24.5%	-64.6*	?	?	-11.8%
COc1ccc(-n2ncc(S(=O)(=O)c3ccccc3)c2-c2ccc(Cl)cc2)cc1	?	?	10µM*	?	?
CC1CC(C)CN(C(=O)c2cccc(S(=O)(=O)NCc3ccccc3)c2)C1 (centres undefined)	-0.1%	-6.0	-0.9%	·	·
CCCS(=O)(=O)NCCc1sc2nc(-c3ccc(F)cc3)nn2c1C	-16.6%	-70.6*	·	·	-13.4%[46.1 µM]
Cc1ccc2nc(SCCC#N)nc(C)c2c1	-0.5%	-35.8	10µM*	?	1.1%
SMILES	FMDV antiviral	HCMV antiviral	HCV inhibitor	Marburg entry inh	LASV entry inh
COc1ccc(C2c3c(ncn(CCCO)c3=N)Oc3ccc4ccccc4c32)cc1 (centres undefined)	?	103.9	-29.5%	?	?
CC(C)c1ccc(Nc2cc3c(cn2)cc(-c2ccccc2)n3C)cc1	·	-21.3	·	·	·
CN(C)CCCN(C(=O)COc1ccc(Cl)cc1)c1nc2cc3c(cc2s1)OCO3	-7.2%	?	-12.9%	?	?
O=C(O)CCCC(=O)Nc1ccc2c(c1)oc1ccccc12	-1.3%	-3.5	?	·	·
CN1CCN(C2=Nc3ccccc3Sc3ccc(Cl)cc32)CC1	10.4%	·	·	·	·
Cc1nc(C)c(C(=O)N/N=C/c2cc(Br)ccc2O)s1	-0.6%	-99.0*	?	·	·
CC1(C)C=Cc2cc(-c3coc4cc(O)cc(O)c4c3=O)cc(O)c2O1	24.2%	-60.6*	11.2µM*	·	·
COc1ccc(CCNC(=O)C(C)n2nc(C)c3c(C)n(-c4ccc(C)cc4)nc3c2=O)c(OC)c1 (centres undefined)	?	-98.0*	3.16µM*	?	?
CN1CCN(c2ncnc3scc(-c4ccccc4Cl)c23)CC1	?	-73.2*	-15.7%	?	-12.9%
O=C(c1n[nH]c(=O)c2ccccc12)N1CCN(c2ccccc2)CC1	1.1%	12.6	7.0%	-25.8%[46.1 µM]	30.9%
O=C(Nc1cccc(NC(=O)c2cccnc2)c1)c1cccnc1	·	-4.0	1.2%	-1.5%	22.0%
CCC1CN(C(=O)N2CCC(C(=O)NCc3ccccc3OC)CC2)c2ccccc2O1 (centres undefined)	-14.7%	-11.8	15.8µM*	·	·
C/C(=N\NC(=O)CCc1ccccc1)C1C(=O)c2ccccc2C1=O	38.1%	-87.2*	0.8%	?	?
CN=C1S/C(=C\c2ccc(SC)cc2)C(=O)N1C	20.8%	-39.0	?	2.9%[46.1 µM]	?
O=c1c(-c2ccnn2-c2ccc(F)cc2)cnc2n1CCS2	-12.0%	22.4	8.9%	6.5%	7.9%
COc1ccc(N2CC(O)=C(c3n(C)c4ccccc4[n+]3C)C2=N)cc1	-5.1%	-81.1*	-15.8%	2.9%	0.6%
CCOC(=O)c1c(NC(=O)CSc2nnc(-c3ccccc3C)n2C)sc(C(C)=O)c1C	?	-35.4	10µM*	7.1%	-13.2%
CCCS(=O)(=O)c1c(S(=O)(=O)CCC)c2c(N)cccn2c1C(=O)c1ccc(OC)cc1	11.8%	?	25.1µM*	?	?
COc1cc(OC)c(NC(=O)Cn2cccc2)cc1Cl	17.4%	-17.1	-8.5%	?	4.7%
COc1cc(NC(=O)[C@@H](NC(=O)c2ccco2)C(C)C)c(OC)cc1NC(=O)c1ccccc1	-6.5%	-37.5	7.94µM*	?	-6.7%
COc1ccc(OC)c(Nc2nc(-c3cccc([N+](=O)[O-])c3)nc3ccccc23)c1	4.6%	?	13.4%	9.3%	4.1%
CC(O)CNc1nc2sc3c(c2c(=O)n1Cc1ccco1)CCCCC3 (centres undefined)	6.7%	34.5	-17.0%	?	18.4%[46.1 µM]
Cc1cc(C(=O)CSc2nnnn2-c2ccccc2)c(C)n1-c1ccc2c(c1)OCO2	-26.1%	-2.8	?	?	6.51µM*
Cn1c(=O)c2[nH]c(CCCCCc3nc4ccccc4[nH]3)nc2n(C)c1=O	-7.7%	5.7	13.0%	?	2.4%
O=C(CSCc1c(Cl)cccc1Cl)Nc1ccccc1-c1ccccc1	-19.2%	-66.4*	?	?	?
CC(=O)Nc1ccc(Nc2cc3[nH]c(-c4cccc(F)c4)cc3cn2)cc1	·	-34.0	·	·	·
Nc1nc(NCc2ccccc2Cl)n(-c2ccccc2)n1	-4.8%	-9.4	14.8%	6.4%	3.1%
CC1=Nc2cc(C(=O)NC(C)C)ccc2Sc2ccc(C)cc21	-18.2%	-76.9*	·	?	2.8%[46.1 µM]
CCOCCC(=O)Nc1ccc2c(c1)c(=O)n(C)n2Cc1cccc(C(F)(F)F)c1	0.0%	-61.7*	·	·	·
